# Assay results: the supplement of paper PMC8728848
# The full list was thinned out, with the strongest signals kept by preference.
# B1: AAL (Aleuria aurantia), P18891 (protein)
# chain: PTEFLYTSKIAAISWAATGGRQQRVYFQDLNGKIREAQRGGDNPWTGGSSQNVIGEAKLFSPLAAVTWKSAQGIQIRVYCVNKDNILSEFVYDGSKWITGQLGSVGVKVGSNSKLAALQWGGSESAPPNIRVYYQKSNGSGSSIHEYVWSGKWTAGASFGSTVPGTGIGATAIGPGRLRIYYQATDNKIREHCWDSNSWYVGGFSASASAGVSIAAISWGSTPNIRVYWQKGREELYEAAYGGSWNTPGQIKDASRPTPSLPDTFIAANSSGNIDISVFFQASGVSLQQWQWISGKGWSIGAVVPTGTPAGW
# B2: Intelectin-1a (Mus musculus) (protein)
# chain: AEWSHPQFEKAEENLDTNRWGNSFFSSLPRSCKEIKQEHTKAQDGLYFLRTKNGVIYQTFCDMTTAGGGWTLVASVHENNMRGKCTVGDRWSSQQGNRADYPEGDGNWANYNTFGSAEAATSDDYKNPGYFDIQAENLGIWHVPNKSPLHNWRKSSLLRYRTFTGFLQHLGHNLFGLYKKYPVKYGEGKCWTDNGPALPVVYDFGDARKTASYYSPSGQREFTAGYVQFRVFNNERAASALCAGVRVTGCNTEHHCIGGGGFFPEGNPVQCGDFASFDWDGYGTHNGYSSSRKITEAAVLLFYR
# Tests used:
# Assay in all cases: glycan array binding signal (z-score within array); higher = stronger binding
# Conditions in all cases: glycan notation: IUPAC condensed, linker removed
# [1] = molecular target: Fuc(a1-2)Gal(b1-3)GlcNAc(b1-2)Man(a1-3)[Fuc(a1-2)Gal(b1-3)GlcNAc(b1-2)Man(a1-6)]Man(b1-4)GlcNAc(b1-4)[Fuc(a1-6)]GlcNAc
# How it was run: (§1)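 Glycan array data came from 3228 arrays in the Consortium for Functional Glycomics database, and only arrays with an available protein sequence were kept. Glycan names were put into IUPAC-condensed notation, and columns mapping to the same glycan were averaged. The binding signal is a within-array Z-score, averaged across arrays of one protein sequence run at different concentrations or buffers and across linkers. A negative Z-score can be read as non-binding.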
# Fuc(a1-2)Gal(b1-4)Glc6S = molecular target: Fuc(a1-2)Gal(b1-4)Glc6S
# How it was run: as §1
# [2] = molecular target: Fuc(a1-2)Gal(b1-4)GlcNAc(b1-3)Gal(b1-4)GlcNAc(b1-3)Gal(b1-4)GlcNAc
# How it was run: as §1
# [3] = molecular target: Fuc(a1-2)Gal(b1-4)GlcNAc6S
# How it was run: as §1
# [4] = molecular target: Fuc(a1-2)Gal(b1-4)[Fuc(a1-3)]GlcNAc
# How it was run: as §1
# [5] = molecular target: Fuc(a1-2)Gal(b1-4)[Fuc(a1-3)]GlcNAc(b1-3)Gal(b1-4)[Fuc(a1-3)]GlcNAc(b1-3)Gal(b1-4)[Fuc(a1-3)]GlcNAc
# How it was run: as §1
# [6] = molecular target: Fuc(a1-2)Gal6S(b1-4)GlcNAc
# How it was run: as §1
# [7] = molecular target: Fuc(a1-2)[Gal(a1-3)]Gal(b1-3)GlcNAc(b1-2)Man(a1-3)[Fuc(a1-2)[Gal(a1-3)]Gal(b1-3)GlcNAc(b1-2)Man(a1-6)]Man(b1-4)GlcNAc(b1-4)GlcNAc
# How it was run: as §1
# Fuc(a1-3)GlcNAc = molecular target: Fuc(a1-3)GlcNAc
# How it was run: as §1
# [8] = molecular target: Fuc(a1-3)[Gal3S(b1-4)]GlcNAc
# How it was run: as §1
# Fuc(a1-4)GlcNAc = molecular target: Fuc(a1-4)GlcNAc
# How it was run: as §1
# [9] = molecular target: Gal(a1-3)Gal(b1-4)[Fuc(a1-3)]GalNAc
# How it was run: as §1
# Gal(a1-4)GlcNAc = molecular target: Gal(a1-4)GlcNAc
# How it was run: as §1
# [10] = molecular target: Gal(b1-3)GlcNAc(b1-3)Gal(b1-4)[Fuc(a1-3)]GlcNAc(b1-6)[Gal(b1-3)GlcNAc(b1-3)]Gal(b1-4)Glc
# How it was run: as §1
# [11] = molecular target: Gal(b1-3)GlcNAc(b1-3)GalNAc
# How it was run: as §1
# [12] = molecular target: Gal(b1-3)[GlcNAc(b1-6)]GlcNAc
# How it was run: as §1
# [13] = molecular target: Gal(b1-4)GlcNAc(b1-2)[Gal(b1-4)GlcNAc(b1-4)]Man(a1-3)[GlcNAc(b1-4)][Gal(b1-4)GlcNAc(b1-2)Man(a1-6)]Man(b1-4)GlcNAc(b1-4)GlcNAc
# How it was run: as §1
# [14] = molecular target: Gal(b1-4)GlcNAc(b1-3)Gal(b1-4)[Fuc(a1-3)GlcNAc(b1-6)]Gal(b1-4)Glc
# How it was run: as §1
# Glc(b1-4)Glc = molecular target: Glc(b1-4)Glc
# How it was run: as §1
# [15] = molecular target: GlcNAc(a1-3)Gal(b1-4)GlcNAc
# How it was run: as §1
# GlcNAc(b1-3)Gal = molecular target: GlcNAc(b1-3)Gal
# How it was run: as §1
# [16] = molecular target: GlcNAc(b1-3)Gal(b1-3)GalNAc
# How it was run: as §1
# [17] = molecular target: GlcNAc(b1-3)[GlcNAc(b1-6)]Gal(b1-4)GlcNAc
# How it was run: as §1
# [18] = molecular target: GlcNAc(b1-3)[GlcNAc(b1-6)]GlcNAc(b1-4)GlcNAc
# How it was run: as §1
# [19] = molecular target: GlcNAc(b1-4)Gal(b1-4)GlcNAc
# How it was run: as §1
# [20] = molecular target: GlcNAc6S(b1-3)Gal(b1-4)GlcNAc
# How it was run: as §1
# [21] = molecular target: Neu5Ac(a2-3)Gal(b1-3)GlcNAc6S
# How it was run: as §1
# [22] = molecular target: Neu5Ac(a2-3)Gal(b1-3)[Fuc(a1-4)]GlcNAc
# How it was run: as §1
# [23] = molecular target: Neu5Ac(a2-3)Gal(b1-4)GlcNAc(b1-6)[Gal(b1-3)]GalNAc
# How it was run: as §1
# [24] = molecular target: Neu5Ac(a2-3)Gal6S(b1-4)GlcNAc
# How it was run: as §1
# [25] = molecular target: Neu5Ac(a2-3)Gal(b1-3)GlcNAc(b1-2)Man(a1-3)[GlcNAc(b1-4)][Neu5Ac(a2-3)Gal(b1-3)GlcNAc(b1-2)Man(a1-6)]Man(b1-4)GlcNAc(b1-4)GlcNAc
# How it was run: as §1
# [26] = molecular target: Neu5Ac(a2-3)Gal(b1-3)GlcNAc(b1-3)GalNAc
# How it was run: as §1
# [27] = molecular target: Neu5Ac(a2-3)Gal(b1-3)GlcNAc(b1-6)GalNAc
# How it was run: as §1
# [28] = molecular target: Neu5Ac(a2-3)Gal(b1-3)[Neu5Ac(a2-6)]GalNAc
# How it was run: as §1
# [29] = molecular target: Neu5Ac(a2-3)Gal(b1-4)GlcNAc
# How it was run: as §1
# [30] = molecular target: Neu5Ac(a2-3)Gal(b1-4)GlcNAc(b1-3)Gal(b1-3)GlcNAc
# How it was run: as §1
# [31] = molecular target: Neu5Ac(a2-3)Gal(b1-4)GlcNAc(b1-3)Gal(b1-4)[Fuc(a1-3)]GlcNAc
# How it was run: as §1
# [32] = molecular target: Neu5Ac(a2-3)Gal(b1-4)[Fuc(a1-3)]GlcNAc(b1-3)GalNAc
# How it was run: as §1
# [33] = molecular target: Neu5Ac(a2-6)Gal(b1-4)GlcNAc(b1-2)Man(a1-3)Man(b1-4)GlcNAc(b1-4)GlcNAc
# How it was run: as §1
# [34] = molecular target: Neu5Ac(a2-6)Gal(b1-4)GlcNAc(b1-2)Man(a1-3)[Man(a1-6)]Man(b1-4)GlcNAc(b1-4)GlcNAc
# How it was run: as §1
# [35] = molecular target: Neu5Ac(a2-6)Gal(b1-4)GlcNAc(b1-2)Man(a1-6)Man(b1-4)GlcNAc(b1-4)GlcNAc
# How it was run: as §1
# [36] = molecular target: Neu5Ac(a2-6)Gal(b1-4)GlcNAc(b1-3)Gal(b1-4)GlcNAc(b1-3)Gal(b1-4)GlcNAc
# How it was run: as §1
# [37] = molecular target: Neu5Ac(a2-8)Neu5Ac(a2-3)[GalNAc(b1-4)]Gal(b1-4)Glc
# How it was run: as §1
# [38] = molecular target: Neu5Ac(a2-8)Neu5Ac(a2-8)Neu5Ac(a2-3)Gal(b1-4)Glc
# How it was run: as §1
binder,measurement,setting,value
B1,glycan array binding signal (z-score),[1],-0.012
same,glycan array binding signal (z-score),Fuc(a1-2)Gal(b1-4)Glc6S,3.52
same,glycan array binding signal (z-score),[2],3.03
same,glycan array binding signal (z-score),[3],2.6
same,glycan array binding signal (z-score),[4],2.51
same,glycan array binding signal (z-score),[5],2.68
same,glycan array binding signal (z-score),[6],2.6
same,glycan array binding signal (z-score),[7],-0.407
same,glycan array binding signal (z-score),Fuc(a1-3)GlcNAc,2.85
same,glycan array binding signal (z-score),[8],1.76
same,glycan array binding signal (z-score),Fuc(a1-4)GlcNAc,1.99
same,glycan array binding signal (z-score),[9],2.52
same,glycan array binding signal (z-score),Gal(a1-4)GlcNAc,-0.498
same,glycan array binding signal (z-score),[10],0.584
same,glycan array binding signal (z-score),[11],-0.414
same,glycan array binding signal (z-score),[12],-0.62
same,glycan array binding signal (z-score),[13],-0.348
same,glycan array binding signal (z-score),[14],0.521
same,glycan array binding signal (z-score),Glc(b1-4)Glc,-0.525
same,glycan array binding signal (z-score),[15],-0.512
same,glycan array binding signal (z-score),GlcNAc(b1-3)Gal,-0.501
same,glycan array binding signal (z-score),[16],-0.515
same,glycan array binding signal (z-score),[17],-0.514
same,glycan array binding signal (z-score),[18],-0.567
same,glycan array binding signal (z-score),[19],-0.525
same,glycan array binding signal (z-score),[20],-0.391
same,glycan array binding signal (z-score),[21],-0.493
same,glycan array binding signal (z-score),[22],1.33
same,glycan array binding signal (z-score),[23],-0.444
same,glycan array binding signal (z-score),[24],1.5
B2,glycan array binding signal (z-score),[19],-0.454
same,glycan array binding signal (z-score),[25],-0.723
same,glycan array binding signal (z-score),[26],-0.237
same,glycan array binding signal (z-score),[27],0.808
same,glycan array binding signal (z-score),[28],-0.222
same,glycan array binding signal (z-score),[29],-1.12
same,glycan array binding signal (z-score),[30],-0.402
same,glycan array binding signal (z-score),[31],-0.8
same,glycan array binding signal (z-score),[32],6.37
same,glycan array binding signal (z-score),[33],0.578
same,glycan array binding signal (z-score),[34],3.98
same,glycan array binding signal (z-score),[35],-0.293
same,glycan array binding signal (z-score),[36],0.765
same,glycan array binding signal (z-score),[37],-0.791
same,glycan array binding signal (z-score),[38],-0.483
